# Source: PubChem BioAssay
# Inconclusive results are not listed. Activity calls are given as the source filed them.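 Rule for the calls, unless noted: active = viability at or below 30% in both replicate assays; inconclusive = viability at or below 30% in just one of the two assays; inactive = the rest.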
# Assays:
# [1] = reducers of endogenous Her2 protein level, primary screen, SKBR3 breast tumor cells, AlphaScreen, ATP viability (AID 461;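 active = Her2 level under about 52% in both replicate screens, with viability over 70% of control, limit read from the data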;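 for Her2 level: lower value means less Her2 protein in the cells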;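 for viability: percent of carrier control wells set as 100% viability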); details: 18-24 h, measured here: SKBR3 viability, ATP luminescence, at 10 µM
# [2] = biological target: Receptor tyrosine-protein kinase erbB-2 (Homo sapiens) (UniProt P04626); assay: as above; details: 18-24 h, at 10 µM, stronger effect = lower value
# Receptor tyrosine-protein kinase erbB-2 (Homo sapiens), sequence (P04626 whole entry, looked up): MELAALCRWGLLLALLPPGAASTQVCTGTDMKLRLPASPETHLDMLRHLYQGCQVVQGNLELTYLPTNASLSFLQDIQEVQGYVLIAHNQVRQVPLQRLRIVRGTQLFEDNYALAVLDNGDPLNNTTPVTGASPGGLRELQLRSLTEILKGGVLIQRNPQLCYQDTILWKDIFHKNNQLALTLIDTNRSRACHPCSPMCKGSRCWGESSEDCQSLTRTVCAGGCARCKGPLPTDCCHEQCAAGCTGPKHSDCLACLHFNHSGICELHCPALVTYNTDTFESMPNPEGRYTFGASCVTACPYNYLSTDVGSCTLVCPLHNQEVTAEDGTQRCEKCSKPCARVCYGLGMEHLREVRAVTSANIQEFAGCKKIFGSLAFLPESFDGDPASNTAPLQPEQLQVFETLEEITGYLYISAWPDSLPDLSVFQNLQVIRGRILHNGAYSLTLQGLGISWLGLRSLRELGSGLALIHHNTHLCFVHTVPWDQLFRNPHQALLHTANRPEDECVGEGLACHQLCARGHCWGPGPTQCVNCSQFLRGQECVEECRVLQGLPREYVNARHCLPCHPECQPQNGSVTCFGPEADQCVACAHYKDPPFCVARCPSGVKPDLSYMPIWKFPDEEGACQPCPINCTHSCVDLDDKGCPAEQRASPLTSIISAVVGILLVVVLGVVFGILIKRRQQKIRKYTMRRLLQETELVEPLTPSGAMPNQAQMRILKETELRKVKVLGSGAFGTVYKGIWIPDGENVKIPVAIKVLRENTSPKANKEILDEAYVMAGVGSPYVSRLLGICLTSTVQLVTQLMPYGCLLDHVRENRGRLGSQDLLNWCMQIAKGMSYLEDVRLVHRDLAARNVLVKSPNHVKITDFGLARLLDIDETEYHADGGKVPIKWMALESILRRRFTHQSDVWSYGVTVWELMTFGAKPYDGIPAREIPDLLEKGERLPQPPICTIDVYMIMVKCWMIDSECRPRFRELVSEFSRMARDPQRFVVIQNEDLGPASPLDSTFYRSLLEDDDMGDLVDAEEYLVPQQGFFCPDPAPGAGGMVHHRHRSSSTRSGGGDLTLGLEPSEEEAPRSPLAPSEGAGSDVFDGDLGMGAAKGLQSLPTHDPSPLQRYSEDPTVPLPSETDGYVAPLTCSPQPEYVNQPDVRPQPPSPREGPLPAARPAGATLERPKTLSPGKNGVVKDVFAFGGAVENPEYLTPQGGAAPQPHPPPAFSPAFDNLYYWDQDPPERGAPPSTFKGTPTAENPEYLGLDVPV
# [3] = SK-BR-3 cell growth inhibitors, pilot screen, 24 h, human (AID 572;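 active = viability at or below 10% of carrier control in both of two separate runs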;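 note: compound exposure lasted between 18 and 24 h rather than exactly 24 h; 100% = carrier-treated control wells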); details: SK-BR-3 viability, CellTiter-Glo luminescence, at 10 µM, stronger effect = lower value
# [4] = HUVEC growth inhibition – cell-based, human, primary screen (AID 575); details: HUVEC proliferation, CellTiter-Glo luminescence, 72 h; at 10 µM; stronger effect = lower value;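 note: 100% = median of untreated cell wells with 0.1% DMSO on each plate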
# [5] = growth inhibitors of H69AR lung tumor, primary screen, human, duplicate replicates (AID 580;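 active = viability at or under a set limit in both replicates, limit being median viability minus 3 SD, cut at about 48% in these data, passing the limit was not always enough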;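 note: 100% = mean luminescence of untreated wells and 0% = no signal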); details: H69AR lung tumor cells viability, ATP luminescence, 72 h; at 10 µM; stronger effect = lower value
# [6] = reversal of MRP1-mediated doxorubicin resistance, pilot screen, H69AR cells, doxorubicin co-treatment (AID 601;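 active = viability loss from added drug above about 55%, and viability with drug at most 40%, in both replicates, limit read from the data, passing the limit was not always enough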); details: CellTiter-Glo, 72 h, at 10 µM; for differential viability (reversal): stronger effect = higher value
# [7] = 384-well plate pilot, post-Golgi transport modulator project, inhibition of yeast transport mutant growth (AID 636; in the data active = inhibition above about 31%); details: absorbance 615 nm, about 18 h, stronger effect = higher value
# [8] = growth suppression of yeast trafficking mutant, preliminary HTS, modulators of trafficking downstream of Golgi apparatus project, 1536-format plate, OD 615 nm (AID 637; in the data active = inhibition above about 30%); details: yeast transport mutant growth, absorbance 615 nm, 18 h; stronger effect = higher value
# [9] = OD615 S. cerevisiae growth inhibition, permissive medium, pilot counter-assay, permissive growth control for S. cerevisiae lifespan shortening project (AID 705;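 active = growth inhibition above 25% in both replicates, a cutoff set 3 SD above the mean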); details: OD615, 24 h, at 10 µM, stronger effect = higher value
# [10] = Restrictive medium S. cerevisiae growth inhibition, OD615, pilot screen of yeast lifespan reduction project, restrictive growth control (AID 706;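 active = growth inhibition above a set limit, 3 SD over mean compound inhibition, in both replicates, cut at about 43% in these data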;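 note: modified DeaD lifespan yeast strain shifted to restrictive glucose medium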); details: OD615, 48 h, at 10 µM, stronger effect = higher value
# [11] = viability gain of MRP-1-high H69AR cells under doxorubicin, pilot screen, MRP-1 activator project, CellTiter-Glo, duplicate (AID 807;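 active = viability increase at or above a cutoff of the median across tested compounds plus 3 SD, cut at about 8.5% in these data, passing the limit was not always enough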;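 note: compound pretreatment 18-22 h then 72 h combined with doxorubicin; 0% = doxorubicin alone and 100% = vehicle without doxorubicin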); details: H69AR viability with doxorubicin, CellTiter-Glo luminescence; at 10 µM; stronger effect = higher value
# [12] = growth suppression of beta-catenin knockout HCT116, pilot screen, human colon tumor cells (AID 823;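 active = cell viability at or below a set limit in both duplicate runs, the limit being the all-compound median minus 4 SD, cut at about 23% in these data, passing the limit was not always enough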;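 note: 0% = wells killed by 20 µM Hyamine and 100% = untreated DMSO cell wells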); details: CellTiter-Glo, 60 h, at 10 µM, stronger effect = lower value
# [13] = growth suppression of PTEN-deleted HCT116, pilot screen, cell-based, HCT116 clonal line, CellTiter-Glo (AID 824;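 active = viability at or below 27.92% in each of two runs, the all-compound median minus 4 SD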;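 note: 0% = 20 µM Hyamine control and 100% = vehicle cell control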); details: 60 h, at 10 µM, stronger effect = lower value
# [14] = inhibitors of the yeast RAM network, pilot screen, dse1pr::URA3 reporter, 5-FOA selection (AID 869;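 active = inhibition over a set limit, the all-compound mean plus 3 SD, in both replicate runs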;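 note: 0% = DMSO wells with no growth and 100% = 10 µM 1-NA-PP1 with full growth; RAM network block rescues cells from 5-FOA so hits raise OD615 growth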); details: S. cerevisiae dse1pr::URA3 5-FOA growth, OD615, 2 d; at 10 µM; stronger effect = higher value; strain carries analog-sensitive mutant Cbk1 kinase
# [15] = RAM signaling pathway blockade in yeast – S. cerevisiae, Pdr1DBD-CYC8 efflux-inhibited sensitized strain, primary screen (AID 1298;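 active = RAM network inhibition above 8.4% in each of two replicates, 3 SD over the compound average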;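 note: 0% = DMSO untreated cells without growth and 100% = 10 µM 1-NA-PP1 full growth; higher means more yeast growth rescued from 5-FOA killing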); details: S. cerevisiae cbk1-as DSE1-URA3 strain, 5-FOA growth OD615, 2 d; at 50 µM; stronger effect = higher value
# [16] = H69AR cells + 2 uM doxorubicin, measured here: viability with 2 uM doxorubicin, stronger effect = lower value
# [17] = H69AR cells, compound alone cytotoxicity
compound,measurement,setting,value
CS(=O)(=O)NCCSCc1c(F)cccc1Cl,viability,[1],89.5%
same,Her2 level,[2],107% (inactive)
same,viability,[3],89.5% (inactive)
same,viability,[4],100% (inactive)
same,viability,[5],102% (inactive)
same,differential viability (reversal),[6]; H69AR cells + 2 uM doxorubicin,12.5% (inactive)
same,viability,[6]; [16],89.7%
same,viability,[6]; [17],102%
same,inhibition,[7],0.4% (inactive)
same,inhibition,[8],-8.06% (inactive)
same,growth inhibition,[9],-2.46% (inactive)
same,growth inhibition,[10],-2.41% (inactive)
same,viability increase,[11],0.04% (inactive)
same,viability,[12],96.2% (inactive)
same,viability,[13],91.9% (inactive)
same,inhibition,[14],1.1% (inactive)
same,RAM network inhibition,[15],1.27% (inactive)
CCCCCCn1c(SCC(=O)OC)nc2c1c(=O)[nH]c(=O)n2C,viability,[1],100%
same,Her2 level,[2],90% (inactive)
same,viability,[3],100% (inactive)
same,viability,[4],81.1% (inactive)
same,viability,[5],70.9% (inactive)
same,differential viability (reversal),[6]; H69AR cells + 2 uM doxorubicin,0.365% (inactive)
same,viability,[6]; [16],70.6%
same,viability,[6]; [17],70.9%
same,inhibition,[7],-4.8% (inactive)
same,inhibition,[8],1.33% (inactive)
same,growth inhibition,[9],-12.9% (inactive)
same,growth inhibition,[10],9.17% (inactive)
same,viability increase,[11],-1.89% (inactive)
same,viability,[12],98.6% (inactive)
same,viability,[13],103% (inactive)
same,inhibition,[14],0.08% (inactive)
same,RAM network inhibition,[15],2.66% (inactive)
O=c1c2ccccc2nc(SCc2nc(-c3ccccc3)no2)n1-c1ccc(F)cc1,viability,[1],90.5%
same,Her2 level,[2],98% (inactive)
same,viability,[3],90.5% (inactive)
same,viability,[4],79.7% (inactive)
same,viability,[5],89.7% (inactive)
same,differential viability (reversal),[6]; H69AR cells + 2 uM doxorubicin,-5.78% (inactive)
same,viability,[6]; [16],95.5%
same,viability,[6]; [17],89.7%
same,inhibition,[7],-5.73% (inactive)
same,inhibition,[8],2.17% (inactive)
same,growth inhibition,[9],2.33% (inactive)
same,growth inhibition,[10],-3.72% (inactive)
same,viability increase,[11],-1.52% (inactive)
same,viability,[12],72.2% (inactive)
same,viability,[13],68.6% (inactive)
same,inhibition,[14],1.77% (inactive)
same,RAM network inhibition,[15],8.86% (inactive)
COc1ccc(/C=N/O)cc1COc1ccc(NC(C)=O)cc1,viability,[1],115%
same,Her2 level,[2],98% (inactive)
same,viability,[3],115% (inactive)
same,viability,[4],102% (inactive)
same,viability,[5],103% (inactive)
same,differential viability (reversal),[6]; H69AR cells + 2 uM doxorubicin,13.2% (inactive)
same,viability,[6]; [16],90.2%
same,viability,[6]; [17],103%
same,inhibition,[7],-4.32% (inactive)
same,inhibition,[8],1.9% (inactive)
same,growth inhibition,[9],-5.25% (inactive)
same,growth inhibition,[10],-2.58% (inactive)
same,viability increase,[11],-0.85% (inactive)
same,viability,[12],90.9% (inactive)
same,viability,[13],93.4% (inactive)
same,inhibition,[14],0.83% (inactive)
same,RAM network inhibition,[15],0.92% (inactive)
CC(C)(C)SCCNC(=O)COc1ccccc1,viability,[1],112%
same,Her2 level,[2],88.5% (inactive)
same,viability,[3],112% (inactive)
same,viability,[4],88.4% (inactive)
same,viability,[5],96.8% (inactive)
same,differential viability (reversal),[6]; H69AR cells + 2 uM doxorubicin,11.8% (inactive)
same,viability,[6]; [16],85%
same,viability,[6]; [17],96.8%
same,inhibition,[7],-6.22% (inactive)
same,inhibition,[8],4% (inactive)
same,growth inhibition,[9],-2.07% (inactive)
same,growth inhibition,[10],4.92% (inactive)
same,viability increase,[11],0.03% (inactive)
same,viability,[12],95.7% (inactive)
same,viability,[13],96.6% (inactive)
same,inhibition,[14],1.81% (inactive)
same,RAM network inhibition,[15],2.63% (inactive)
CCCCn1c(CN2CCN(c3ccccc3)CC2)nc2c1c(=O)n(C)c(=O)n2C,viability,[1],89%
same,Her2 level,[2],105% (inactive)
same,viability,[3],89% (inactive)
same,viability,[4],85.7% (inactive)
same,viability,[5],85.6% (inactive)
same,differential viability (reversal),[6]; H69AR cells + 2 uM doxorubicin,19.2% (inactive)
same,viability,[6]; [16],66.4%
same,viability,[6]; [17],85.6%
same,inhibition,[7],-2.27% (inactive)
same,inhibition,[8],-3.67% (inactive)
same,growth inhibition,[9],-4.55% (inactive)
same,growth inhibition,[10],1.55% (inactive)
same,viability increase,[11],-3.11% (inactive)
same,viability,[12],36.1% (inactive)
same,viability,[13],65.2% (inactive)
same,inhibition,[14],0.475% (inactive)
same,RAM network inhibition,[15],2.8% (inactive)
CNC(=O)CN(c1ccc(C(C)C)cc1)S(C)(=O)=O,viability,[1],94%
same,Her2 level,[2],108% (inactive)
same,viability,[3],94% (inactive)
same,viability,[4],95.6% (inactive)
same,viability,[5],86.3% (inactive)
same,differential viability (reversal),[6]; H69AR cells + 2 uM doxorubicin,0.39% (inactive)
same,viability,[6]; [16],85.9%
same,viability,[6]; [17],86.3%
same,inhibition,[7],-3.25% (inactive)
same,inhibition,[8],-4% (inactive)
same,growth inhibition,[9],-10.4% (inactive)
same,growth inhibition,[10],-21.6% (inactive)
same,viability increase,[11],0.08% (inactive)
same,viability,[12],95% (inactive)
same,viability,[13],96.1% (inactive)
same,inhibition,[14],1.04% (inactive)
same,RAM network inhibition,[15],2.63% (inactive)
COc1ccccc1Oc1ccc(S(=O)(=O)N2CCOCC2)cc1S(=O)(=O)N1CCOCC1,viability,[1],86.5%
same,Her2 level,[2],121% (inactive)
same,viability,[3],86.5% (inactive)
same,viability,[4],101% (inactive)
same,viability,[5],83.6% (inactive)
same,differential viability (reversal),[6]; H69AR cells + 2 uM doxorubicin,-4.58% (inactive)
same,viability,[6]; [16],88.1%
same,viability,[6]; [17],83.6%
same,inhibition,[7],-0.77% (inactive)
same,inhibition,[8],-6.67% (inactive)
same,growth inhibition,[9],-16.4% (inactive)
same,growth inhibition,[10],-21.3% (inactive)
same,viability increase,[11],-0.17% (inactive)
same,viability,[12],93.6% (inactive)
same,viability,[13],98.3% (inactive)
same,inhibition,[14],2.41% (inactive)
same,RAM network inhibition,[15],4.3% (inactive)
O=C(CSc1nc(-c2ccco2)cc(C(F)(F)F)n1)NCCCn1ccnc1,viability,[1],94%
same,Her2 level,[2],93% (inactive)
same,viability,[3],94% (inactive)
same,viability,[4],64.9% (inactive)
same,viability,[5],94.7% (inactive)
same,differential viability (reversal),[6]; H69AR cells + 2 uM doxorubicin,-4.19% (inactive)
same,viability,[6]; [16],98.9%
same,viability,[6]; [17],94.7%
same,inhibition,[7],-2.53% (inactive)
same,inhibition,[8],-2.3% (inactive)
same,growth inhibition,[9],-8.51% (inactive)
same,growth inhibition,[10],-15.7% (inactive)
same,viability increase,[11],-0.15% (inactive)
same,viability,[12],98.6% (inactive)
same,viability,[13],96.3% (inactive)
same,inhibition,[14],1.44% (inactive)
same,RAM network inhibition,[15],9.1% (inactive)
